The values below come from PubChem BioAssay (NCI).

Assay in all cases: NCI-60 one-dose screen, 48 h (100 = growth as untreated, 0 = no growth, -100 = all killed)
Common to all, as to conditions: 10 µM

Assay [1] relates to NCI-H23 lung.
Assay [2] relates to NCI-H226 lung.
Assay [3] relates to NCI-H322M lung.
For assay [4], the system named is HOP-62 NSCLC.
For assay [5], the system named is NCI-H460 lung.
Assay [6] relates to NCI-H522 lung.
In assay [7] the test system is A549/ATCC NSCLC.
Assay [8] has as its system 786-0 renal.
Assay [9] has as its system COLO 205 colon.
Assay [10] has as its system HOP-92 NSCLC.

About 83,000 compounds went through this panel and 20% of them were active in at least one assay; those are over-represented in the sample as a whole.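 Compound tested at a single concentration for 48 hours in 96-well plates; a percent growth value below 10 was scored as active.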 Unmarked numbers belong to inactive results. Calls of active or inactive are those of the source.

Regarding `CC(=O)c1ccc(C)c(N)c1`, the growth was 81.5% in assay [1]; 95.8% in [2]; 121% in assay [3]; 99.6% in [4]; 111% in assay [5]; 99.9% in assay [6]. Besides, the growth in [7] was 92.8%; in assay [8], 103%; in assay [9], 110%.

On to `C#Cc1cccc(NC(=O)c2ccc(Cl)cc2Cl)c1`, for which the growth in assay [1] is 102%; in [2] it was 104%; in assay [3] it was 98.3%; in [4], 108%; in assay [5], 105%; in [6], 74.4%. The growth is 48.7% in [7], 99.9% in assay [8] and 128% in assay [9].

For the compound `Cc1ccc(Cl)cc1NC(=O)N(C)CCO`, the growth in assay [1] is 110%; in [2], 115%; in assay [3], 116%; in assay [4], 109%; in assay [5] it was 108%; in assay [6] it was -7.39% (active). Further, the growth was 59.5% in [7], 109% in assay [8] and 144% in assay [9].

As to `COc1cc(-c2ccc(NC(=O)NC3CC3)c(OC)c2)ccc1NC(=O)NC1CC1`, the growth in assay [1] was 98.3%; in [2], 102%; in assay [3] it was 110%; in assay [4], 101%; in [5], 16.2%; in [6] it was -10.3% (active). Further, the growth in assay [7] was 26.8%; in assay [8], 74%; in assay [9] it was 103%.

As to `Oc1ccc(O)cc1`, the growth in assay [1] is 96.3%; in [2], 110%; in assay [3], 106%; in assay [4], 106%; in assay [5], 113%; in assay [6] it was -40.8% (active). The growth was 102% in assay [7], 114% in assay [8] and 112% in assay [9].

`CCc1ccc(/C(C#N)=C/C=C/c2ccccc2)cc1`: the growth in assay [1] was 33.4%; in assay [2], 67.3%; in [3], 32.7%; in [4], 34.4%; in [5], 13.7%; in [6] it was -39.4% (active). Also, the growth is 28.7% in assay [7], 63.2% in assay [8] and -15% (active) in assay [9].

Consider `CCOC(=O)c1[nH]c(C)c(C(=O)O)c1C`, for which the growth is 109% in [1]; 101% in assay [2]; 91.8% in assay [3]; 111% in [4]; 110% in assay [5]; 90.4% in assay [6]. Further, the growth is 76.2% in [7], 110% in assay [8] and 112% in assay [9].

`C[C@@H](c1ccccc1)[C@@H](C(=O)O)c1ccccc1`: the growth in assay [1] was 100%; in assay [2], 98.8%; in assay [3], 97.5%; in assay [4] it was 99.7%; in assay [5], 104%; in assay [6], 99.9%. The growth is 101% in [7], 99.5% in [8] and 107% in [9].

With `Cc1ccc(/C(C#N)=C/c2ccc3c(c2)OCO3)cc1`, the growth in assay [1] is 71.2%; in assay [2] it was 85.9%; in assay [3], 78.8%; in assay [4], 78.2%; in [5], 71.3%; in assay [6], 51.4%. For the same compound, the growth in assay [7] is 57.5%; in [8], 104%; in assay [9], 65.8%.

For `COc1ccc(C)cc1OC`, the growth in assay [1] is 96.4%; in [2], 98.8%; in assay [3], 88.8%; in [4], 102%; in assay [5], 107%; in assay [6], 104%. The figures for the growth in assay [7], in assay [8] and in assay [9] were 96.9%, 105% and 113%, respectively.

In the case of `COC(=O)c1cccc(Br)c1`, the growth is 102% in [1]; 106% in assay [2]; 97.5% in [3]; 92% in [4]; 109% in [5]; 102% in assay [6]. The growth in assay [7] was 116%; in assay [8], 110%; in assay [9], 121%.

Take `CC(C)(N)COS(=O)(=O)O`: the growth was 116% in [1]; 104% in [2]; 115% in [3]; 98.3% in assay [4]; 103% in assay [5]; 87.6% in [10]. The growth was 94.7% in assay [8] and 105% in [9].

With `Cc1ccccc1C1N=C2Oc3ccccc3C=C2C(=O)N1` (stereo not drawn), the growth was 48.7% in assay [1]; 3.49% (active) in [2]; 37.4% in [3]; 33.3% in assay [4]; 30.6% in assay [5]; -32.7% (active) in [6]. The growth is 33.5% in [7], 37.8% in [8] and 0.577% (active) in assay [9].

Turning to `Cc1ccc(C(O)C2CC2)cc1` (stereo not drawn), the growth in assay [1] is 103%; in assay [2], 91.9%; in assay [3], 97.1%; in assay [4], 106%; in assay [5] it was 103%; in [6], 107%. In addition, the growth in assay [7] was 95.9%; in assay [8], 103%; in assay [9], 110%.

Take `N#C/C(=C\c1cc(O)c(O)c(O)c1)C(N)=O`: the growth in [1] is 102%; in assay [2] it was 108%; in assay [3], 110%; in assay [4], 97.2%; in assay [5], 110%; in [6], 76.5%. Moreover, the growth in assay [7] is 105%; in assay [8] it was 94.6%; in [9] it was 104%.

Take `Cc1ccc(C(=O)N/N=C/c2ccc3c(c2)OCO3)cc1`: the growth in assay [1] is 91%; in assay [2] it was 101%; in assay [3], 98.8%; in assay [4], 97.5%; in assay [5], 96.6%; in assay [6], 80.9%. Further, the growth in assay [7] is 97.7%; in [8], 99.8%; in assay [9], 113%.

Turning to `CCOC(=O)c1coc(C(=O)OCC)c1C(=O)OCC`, the growth in assay [1] was 100%; in [2], 111%; in assay [3], 120%; in assay [4], 119%; in assay [5] it was 111%; in assay [6], 128%. Further, the growth is 108% in assay [7], 108% in assay [8] and 128% in assay [9].

For the compound `O=[N+]([O-])c1ccc(O)c(S(=O)(=O)O)c1`, the growth was 103% in assay [1]; 102% in assay [2]; 126% in assay [3]; 101% in [4]; 109% in assay [5]; 104% in [6]. The results for the growth in assay [7], in [8] and in assay [9] were 106%, 104% and 122%, respectively.

In the case of `Oc1ccc2c(c1)OCC1(O)Cc3cc(O)c(O)cc3C21` (stereo not drawn), the growth was 86.9% in [1]; 98.2% in assay [2]; 103% in assay [3]; 82.2% in assay [4]; 112% in assay [5]; -34.1% (active) in assay [6]. Also, the growth is 93.7% in assay [7], 95.2% in assay [8] and 165% in [9].

Turning to `O=c1cc2oc3cc(O)c(O)cc3c(-c3ccccc3O)c-2cc1O`, the growth in assay [1] is 82.4%; in assay [2], 87%; in [3] it was 57.5%; in assay [4], 63%; in [5] it was 96%; in assay [6], 66.8%. The growth in [7] was 108%; in assay [8], 57.2%; in [9], 126%.

In the case of `COc1cc2nc3cc([N+](=O)[O-])ccc3c(Cl)c2cc1OC`, the growth in assay [1] was 98.6%; in assay [2], 56.3%; in [3], 103%; in assay [4], 111%; in assay [5], 109%; in assay [6], 70.7%. In addition, the growth in [7] was 95.7%; in assay [8], 104%; in assay [9], 112%.
